The text below walks through data of PubChem BioAssay (NCI).

What all share (assay): NCI-60 one-dose screen, 48 h (100 = growth as untreated, 0 = no growth, -100 = all killed)
Holding throughout (details): 10 µM unless noted

Assay [1] deals with NCI-H23 lung.
The subject of assay [2] is NCI-H226 lung.
Assay [3] relates to NCI-H322M lung.
Assay [4] concerns HOP-62 NSCLC.
Assay [5] deals with NCI-H460 lung.
The test system of assay [6] is HOP-92 NSCLC.
The subject of assay [7] is NCI-H522 lung.
For assay [8], the system named is A549/ATCC NSCLC.
Assay [9] deals with 786-0 renal.
Assay [10] relates to COLO 205 colon.
In assay [11] the test system is DU-145 prostate.
In assay [12] the test system is K-562 leukemia.
Assay [13] has as its system MALME-3M melanoma.
In assay [14] the test system is MDA-MB-231 breast.
For assay [15], the system named is RXF 393 renal.
The test system of assay [16] is SF-268 CNS.
Assay [17] deals with SF-295 CNS.
For assay [18], the system named is SF-539 CNS.
Assay [19] deals with UACC-257 melanoma.
Assay [20] has as its system M14 melanoma.

Several values for one entry are separate records, joined by “and”; a condition that tells them apart may be missing. Identical values can stand only once. The panel holds about 83,000 compounds, 20% with a hit somewhere; the sample as a whole holds those more often.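 Results are percent growth after 48 hours of single-concentration exposure. 100 means growth as in untreated cells, lower positive values show inhibition; negative values down to -100 show cell death.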 A number with no mark means an inactive call. Activity calls are given as the source filed them. How the source made its calls: active means growth percent below 10; inactive means the rest.

As for `COc1ccc(C(=O)N/N=C/c2ccc(O)cc2O)cc1Nc1ccnc(C(F)(F)F)c1`, the growth in assay [1] was 32.1%; in assay [2] it was 45%; in assay [3] it was 30.9%; in assay [4] it was 11.8%; in [5], 24.7%; in assay [6], 51.8%. The growth in [7] is 36.2%; in assay [8], 53.3%; in [9], 3.75% (active); in [10], 37.1%; in assay [11] it was 48.1%; in assay [12], 26.6%. Also, the growth in assay [13] is 9.52% (active); in [14], 51.6%; in assay [15], 49%; in assay [16], 49.9%; in [17], 22.7%; in [18] it was 10.3%. The figures for the growth in assay [19] and in assay [20] were 33.1% and 2.43% (active), respectively.
`COc1ccc2c(O)c(/C=C3\N=Nc4nc(C)ccc43)oc2c1CC1CCNCC1`: the growth in assay [1] is 67.2%; in assay [2] it was 57.5%; in [3], 80.8%; in [4], 64.3%; in assay [5] it was 79.3%; in assay [6] it was 39.2%. The growth is 43.4% in [7]; 68.2% in assay [8]; 54.1% in assay [9]; 78.4% in [10]; 87.9% in assay [11]; 49.3% in [12]. In addition, the growth in assay [13] is 19.1%; in assay [14] it was 34.6%; in assay [15] it was -0.196% (active); in [16] it was 67.4%; in assay [17] it was 90%; in assay [18], 55.9%. Moreover, the growth was 74.5% in assay [19] and 35.4% in [20].
As for `COc1cc2ncnc(Nc3ccc(F)c(Cl)c3)c2cc1OCC(=O)N1CCCCC1`, the growth is 91% in assay [1]; 86.8% in [2]; 29% in [3]; 103% in [4]; 95.5% in assay [5]; 81.6% in assay [6]. Further, the growth in [7] was 33.1%; in assay [8] it was 67.8%; in assay [9] it was 78.2%; in [10], 96%; in assay [11], 53.8%; in assay [12], 73.6%. Also, the growth in assay [13] is 99.1%; in [14] it was 105%; in assay [15] it was 84.8%; in assay [16], 80%; in assay [17] it was 92.1%; in assay [18] it was 104%. The figures for the growth in assay [19] and in assay [20] were 101% and 85.5%, respectively.
Consider `COc1ccc(Nc2ncnc3ccc(-c4cncc(NS(C)(=O)=O)c4)cc23)cc1Cl`, for which the growth was 35.4% in assay [1]; 56% in assay [2]; 54.6% in assay [3]; 39.2% in assay [4]; 75.9% in assay [5]; -7.88% (active) in assay [6]. Moreover, the growth in [7] was 9.61% (active); in [8], 64.5%; in [9], 58.3%; in assay [10], 30.2%; in assay [11] it was 46.9%; in assay [12], 28.1%. In addition, the growth in assay [13] is 36.2%; in assay [14] it was 21.6%; in [15] it was 26.8%; in assay [16], 24.9%; in [17], 55.8%; in assay [18], 18.9%. Besides, the results for the growth in assay [19] and in assay [20] were 37% and 51.5%, respectively.
With `CCCCCCCC/C=C\CCCCCCCCOc1ccccc1CC(=O)NCC[N+]1(C)CCOCC1`, the growth in assay [1] was 69.5%; in [2] it was 62.3%; in assay [3] it was 93.7%; in assay [4] it was 50.6%; in assay [5], 39.4%; in [6], 67.2%. The growth is 51% in assay [7]; 74.4% in assay [8]; 55.6% in assay [9]; 17.3% in assay [10]; 85.3% in assay [11]; 56.9% in [12]. Moreover, the growth was 100% in [13]; 80.1% in [14]; 24.7% in assay [15]; 66.8% in [16]; 67.6% in assay [17]; 91.3% in [18]. Moreover, the growth is 83.8% in assay [19] and 75.6% in assay [20].
On to `Cc1ccc(-c2nc3nc(-c4ccc(Cl)cc4)nc(N4CCCNCC4)c3o2)cc1`, for which the growth is 96.4% in assay [1]; 111% in assay [2]; 17.4% in assay [3]; 97.6% in assay [4]; -81.6% (active) in assay [5]; 83.6% in assay [6]. Further, the growth in [7] was 62.2%; in [8] it was -81.6% (active); in assay [9], -82.9% (active); in [10] it was -66.4% (active); in [11] it was -21.9% (active); in assay [12], -56.7% (active). Besides, the growth in assay [13] is 91.8%; in assay [14] it was -75.7% (active); in assay [15], 80.2%; in [16] it was 97%; in assay [17], 85.3%; in assay [18], -96.1% (active). Besides, the growth in [19] is 103%; in assay [20] it was -75.9% (active).
Take `NNCCc1ccccc1`: the growth was 103% and 88.8% in assay [1]; 93.3% and 75.7% in [2]; 95.2% in assay [3]; 104% and 103% in [4]; 115% and 105% in assay [5]; 83.1% and 102% in assay [6]. Besides, the growth in assay [7] is 92.1% and 94.1%; in assay [8] it was 108% and 90.5%; in assay [9], 95.2% and 106%; in [10], 96.5% and 103%; in [11] it was 122% and 108%; in assay [12], 91.5% and 105%. Besides, the growth was 82.1% in assay [13]; 93.4% and 83.5% in [14]; 122% and 80.3% in assay [15]; 108% and 96.1% in assay [16]; 106% and 92% in assay [17]; 96.9% in [18]. The growth is 121% in assay [19]; 101% and 96.1% in assay [20].
